An excerpt weighted towards active compounds, which were near 2.4% of everything screened.
Pol eta inh = qHTS for Inhibitors of Polymerase Eta. AID 588591, 2011. Potency, µM (titrated, usually from 114 µM), hits mostly inhibitors. recombinant Pol eta, fluorescent DNA replication assay. 1.2% of 390,000 active. DNA polymerase eta (Homo sapiens), Q9Y253
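Pol eta at 10 nM preincubated with compounds 15 min at room temperature; reaction started with fluorescent substrate (50 nM final) and read kinetically at 0 and 10 min.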
POLK inh = qHTS for Inhibitors of Polymerase Kappa; Potency, µM (series often up to 107 µM), most hits filed as inhibitors; DNA polymerase kappa (Homo sapiens), Q9UBT6; purified Pol kappa, fluorescent DNA synthesis assay, 10 min; 0.53% of 400,000 active
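10 nM Pol kappa was preincubated with compounds for 15 min at room temperature. Reaction started with 50 nM (final) substrate. Fluorescence read kinetically at 0 and 10 min.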
WRN helicase inh-1 = qHTS for Inhibitors of WRN Helicase | AID 651768, 2012 | 0.46% of 360,000 active | WRN helicase unwinding, fluorescent forked duplex, kinetic | Bifunctional 3'-5' exonuclease/ATP-dependent helicase WRN (Homo sapiens), Q14191 | Potency, µM (highest dose often 114 µM), usual class: inhibitors; note: nearly all actives have a fitted effect of over 55% in size
Target sequence (Q14191 whole entry, looked up): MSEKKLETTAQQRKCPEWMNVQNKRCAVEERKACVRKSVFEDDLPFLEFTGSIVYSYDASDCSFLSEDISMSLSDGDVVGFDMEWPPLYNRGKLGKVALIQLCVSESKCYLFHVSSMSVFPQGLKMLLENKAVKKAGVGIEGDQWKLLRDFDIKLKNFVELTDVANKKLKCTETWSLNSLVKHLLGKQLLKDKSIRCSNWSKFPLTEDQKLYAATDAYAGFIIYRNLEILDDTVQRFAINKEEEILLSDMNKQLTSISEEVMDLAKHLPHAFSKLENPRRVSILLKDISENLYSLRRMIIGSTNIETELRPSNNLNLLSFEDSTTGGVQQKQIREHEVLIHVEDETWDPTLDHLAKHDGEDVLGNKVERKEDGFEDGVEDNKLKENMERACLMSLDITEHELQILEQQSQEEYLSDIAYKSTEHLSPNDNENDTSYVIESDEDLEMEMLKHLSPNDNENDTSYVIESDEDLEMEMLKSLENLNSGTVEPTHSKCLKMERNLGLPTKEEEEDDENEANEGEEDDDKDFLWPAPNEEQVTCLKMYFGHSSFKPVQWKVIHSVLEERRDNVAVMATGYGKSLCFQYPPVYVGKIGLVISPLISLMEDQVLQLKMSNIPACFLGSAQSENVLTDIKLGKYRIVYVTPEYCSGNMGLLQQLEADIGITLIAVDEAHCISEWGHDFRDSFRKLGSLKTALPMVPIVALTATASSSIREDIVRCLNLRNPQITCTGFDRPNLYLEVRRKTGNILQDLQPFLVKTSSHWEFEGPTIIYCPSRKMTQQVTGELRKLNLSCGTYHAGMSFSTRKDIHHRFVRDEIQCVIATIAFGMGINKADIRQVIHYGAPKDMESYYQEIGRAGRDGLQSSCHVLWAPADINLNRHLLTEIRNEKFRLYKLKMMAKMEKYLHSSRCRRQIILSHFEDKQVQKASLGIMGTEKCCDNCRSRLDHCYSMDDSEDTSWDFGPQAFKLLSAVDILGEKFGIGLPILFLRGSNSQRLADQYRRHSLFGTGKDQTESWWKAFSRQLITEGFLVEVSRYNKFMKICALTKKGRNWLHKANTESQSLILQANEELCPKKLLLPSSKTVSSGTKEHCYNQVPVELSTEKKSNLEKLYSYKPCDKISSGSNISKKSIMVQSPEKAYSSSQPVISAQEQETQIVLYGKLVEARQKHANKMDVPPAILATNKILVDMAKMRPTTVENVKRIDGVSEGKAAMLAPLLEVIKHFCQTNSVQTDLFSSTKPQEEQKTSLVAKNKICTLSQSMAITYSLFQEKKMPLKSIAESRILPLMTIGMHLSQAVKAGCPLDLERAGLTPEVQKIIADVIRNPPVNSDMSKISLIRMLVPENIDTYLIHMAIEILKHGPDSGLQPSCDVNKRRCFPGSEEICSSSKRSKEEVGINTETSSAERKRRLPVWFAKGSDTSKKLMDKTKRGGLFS
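Enzyme (20 nM final) and test compound sit together 15 min at room temperature before substrate addition. Substrate is a single-forked duplex oligonucleotide (100 nM) labelled with fluorophore and quencher, with 2 mM ATP; helicase unwinding raises red fluorescence, read kinetically.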
Pol beta inh = qHTS Assay for Inhibitors of DNA Polymerase Beta; Pol beta primer extension/strand displacement, fluorescence kinetic; AID 485314, 2010; P06746; Potency, µM (highest dose often 114 µM), actives largely listed as inhibitors; 1.3% of 340,000 active
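Values derive from four-parameter Hill fits of normalized kinetic data: reads at 0 and 10 min following addition of 50 nM substrate to 10 nM Pol beta preincubated 15 min with compound.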
POLI inh = qHTS for Inhibitors of Polymerase Iota | AID 588590, 2011 | Pol iota fluorescent replication assay, 10 min | DNA polymerase iota (Homo sapiens), Q9UNA4 | 1% of 390,000 active | Potency, µM (top dose mostly 115 µM), most hits filed as inhibitors
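Fluorescent replication assay read twice, at 0 min and 10 min after adding 50 nM (final) substrate. Enzyme (10 nM) and compounds were first incubated 15 min at room temperature; enzyme-free buffer wells were negative controls.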
FEN1 inh = qHTS Assay for the Inhibitors of Human Flap endonuclease 1 (FEN1) | AID 588795, 2011 | P39748 | Potency, µM (top dose mostly 114 µM), hits mostly inhibitors | 0.35% of 390,000 active | Recombinant FEN1 flap cleavage, fluorescence, 15 min; note: nearly all actives have a fitted effect of over 65% in size
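Read-out was taken twice, immediately and after 15 min, following addition of 50 nM substrate to 10 nM FEN1 that had sat with test compound for 15 min at room temperature. Curves came from a four-parameter Hill model.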
WRN helicase inh-2 = qHTS for Inhibitors of WRN Helicase: Confirmatory Assay for Cherry-picked Compounds | shares compounds with WRN helicase inh-1 | WRN helicase DNA unwinding, fluorescence kinetic | Potency, µM (series often up to 57.1 µM), usual class: inhibitors | 63% of 610 active | AID 720497, 2013; note: nearly all actives have a fitted effect of over 65% in size
TO displacement = qHTS for Inhibitors of WRN Helicase: Thiazole Orange DNA Binding Counterscreen | shares compounds with WRN helicase inh-1 | thiazole orange DNA binding displacement, fluorescence | 10% of 610 active | AID 720499, 2013 | Potency, µM (series often up to 57.1 µM), hits mostly inhibitors;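 note: drop in dye fluorescence marks compound binding to DNA; nearly all actives have a fitted effect of over 60% in size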
BLM helicase inh = qHTS for Inhibitors of WRN Helicase: BLM Helicase Counterscreen for WRN Inhibitors; 60% of 610 active; Recombinant BLM helicase DNA unwinding, red fluorescence; Potency, µM (doses to about 57.1 µM), actives largely listed as inhibitors; shares compounds with WRN helicase inh-1; note: nearly all actives have a fitted effect of over 60% in size
Of the large screens only hits and unclear results are named; the others gave an inactive call (follow-up assays come after a bar, where shown). Calls come from the whole dose curve; as a rule, active = well fitted curve in the direction sought with a large enough effect; inconclusive = small, poorly fitted or top-dose-only effect, or another doubt; inactive = no such curve, though single readings can be large; an effect the other way counts as inactive or inconclusive.

CCc1sc(C(C2C(=O)CC(C)(C)CC2=O)C2C(=O)CC(C)(C)CC2=O)cc1[N+](=O)[O-]	Pol eta inh inconclusive, WRN helicase inh-1 32µM, Pol beta inh inconclusive, POLI inh inconclusive | WRN helicase inh-2 22µM | TO displacement 19µM | BLM helicase inh 22µM
Cc1c(C(=O)N2CCCC2)oc2c1-c1nn(CC(=O)NC(C)c3ccccc3)cc1CC2 (stereo not given)	none (no result: WRN helicase inh-1)
O=C1ON=C(c2ccc([N+](=O)[O-])cc2)/C1=C/c1ccccc1O	Pol eta inh inconclusive, WRN helicase inh-1 inconclusive, POLI inh inconclusive | WRN helicase inh-2 inactive | TO displacement inactive | BLM helicase inh inactive
Nc1ccccc1Sc1ccc(C(=O)c2ccccc2C(=O)O)cc1[N+](=O)[O-]	Pol eta inh inconclusive
CCCOc1ccc(-c2nn(-c3ccccc3)cc2/C=C2\SC(N)=NC2=O)cc1	none
c1ccc(-c2nc3ccccc3o2)nc1	none
CSc1ccc(/C=C2\C=C(C(O)c3ccc(SC)cc3)c3ccccc32)cc1 (stereo not given)	none (no result: Pol eta inh, WRN helicase inh-1, Pol beta inh)
Cc1cc(=O)oc2cc(OCc3ccc(C(=O)OCC(=O)N(C)C4CCS(=O)(=O)C4)cc3)ccc12 (stereo not given)	Pol beta inh inconclusive
CCOC(=O)N/N=C(C)/C=C/c1ccco1	none
C=CCn1c(SCC(=O)c2ccc(O)c(O)c2)nnc1-c1ccccc1OC	Pol eta inh 25µM, POLK inh inconclusive, WRN helicase inh-1 inconclusive, Pol beta inh inconclusive, POLI inh 50µM | WRN helicase inh-2 15µM | TO displacement inactive | BLM helicase inh 12µM
COc1ccc(CNc2ccc3cn[nH]c3c2)c(OC)c1OC	none
NC(=O)COc1ccc(/C=C2\C(=O)ON=C2c2ccccc2)cc1	WRN helicase inh-1 39.8µM (no result: Pol beta inh) | WRN helicase inh-2 19.2µM | TO displacement inconclusive | BLM helicase inh inconclusive
CCn1c(CSc2n[nH]c(N)n2)nc2cc(C(=O)O)ccc21	Pol eta inh inconclusive, WRN helicase inh-1 89.1µM, Pol beta inh inconclusive, POLI inh 50.1µM | WRN helicase inh-2 24.1µM | TO displacement inactive | BLM helicase inh 24.1µM
COc1cc(-c2cc(=O)c3c(O)cc(O)cc3o2)ccc1O	Pol beta inh inconclusive, FEN1 inh inconclusive
CCOc1ccc(S(=O)(=O)Nc2ccc(C(=O)N/N=C(\C)c3ccc(-n4ccnc4)cc3)cc2)cc1	none
CCn1cc(S(=O)(=O)c2ccc(OC)cc2)c(=O)c2cc(F)c(N3CCC(C)CC3)cc21	POLK inh inconclusive (no result: WRN helicase inh-1)
COc1cc(Cl)c(C)cc1NC(=O)c1cc2c(s1)-c1c(C)cccc1OC2	none (no result: WRN helicase inh-1)
COc1cc(C)c2sc3ccccc3c(=O)c2c1NCCN(C)C	Pol eta inh inconclusive, WRN helicase inh-1 35µM (no result: POLK inh, Pol beta inh, POLI inh, FEN1 inh) | WRN helicase inh-2 inconclusive | TO displacement 17µM | BLM helicase inh inconclusive
CCCCN(CC)CCNC(=O)c1cc2c(=O)n(C)c3ccccc3c2s1	FEN1 inh inconclusive
Cc1cccc(NC2=C/C(=N/S(=O)(=O)c3cccs3)c3ccccc3C2=O)c1	none

Source: PubChem BioAssay (National Center for Advancing Translational Sciences (NCATS))
